PubChem BioAssay (NCI)
About 83,000 compounds went through this panel and 20% of them were active in at least one assay; those are over-represented in the sample as a whole.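 Values shown are percent growth following 48 h exposure of cells in 96-well plates to a single concentration of compound; below 10 was considered active.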 The source made the active and inactive calls.

Legend:
Test in all cases: NCI-60 one-dose screen, 48 h (100 = growth as untreated, 0 = no growth, -100 = all killed)
Settings in all cases: 10 µM unless noted
[1] = system: SR leukemia
[2] = system: RPMI-8226 leukemia
[3] = system: OVCAR-8 ovarian
[4] = system: OVCAR-5 ovarian
[5] = system: OVCAR-4 ovarian
[6] = system: SK-OV-3 ovarian
[7] = system: IGROV1 ovarian
[8] = system: OVCAR-3 ovarian
[9] = system: NCI/ADR-RES ovarian
[10] = system: T-47D breast
[11] = system: BT-549 breast
[12] = system: MDA-MB-435 melanoma
[13] = system: SW-620 colon
[14] = system: MCF7 breast
[15] = system: HCT-116 colon
[16] = system: HCC-2998 colon
[17] = system: KM12 colon
[18] = system: HS 578T breast

Measured: growth

COc1ccc2c(c1)C(=Nc1cc(OC)c(OC)c(OC)c1)C(=O)N2
inactive: [1] 75.4% | [2] 65.9% | [3] 105% | [4] 99.5% | [5] 111% | [6] 97.4% | [7] 94.1% | [8] 72.4% | [9] 103% | [10] 98.7% | [11] 99% | [12] 118% | [13] 102% | [14] 105% | [15] 51% | [16] 125% | [17] 105%

Cc1sc2nc(N3CCCCC3)[nH]c(=O)c2c1C
inactive: [1] 97% | [2] 106% | [3] 96.5% | [4] 108% | [5] 100% | [6] 92.3% | [7] 107% | [8] 113% | [9] 96.5% | [10] 84.2% | [11] 99.1% | [12] 103% | [13] 96.2% | [14] 96.1% | [15] 93.2% | [16] 98% | [17] 102%

Cc1csc(C#Cc2cncc(O)c2)n1
active: [7] -14%
inactive: [1] 110% | [2] 98.5% | [3] 102% | [4] 90.9% | [5] 125% | [6] 108% | [8] 111% | [18] 132% | [10] 98.3% | [12] 96.8% | [13] 113% | [14] 97.8% | [15] 103% | [16] 107% | [17] 125%

CC1CC=CCC1C1OCC(C)(C)CO1 (centres undefined)
inactive: [1] 96.4% | [2] 97.2% | [3] 98.6% | [4] 104% | [5] 108% | [6] 110% | [7] 101% | [8] 109% | [9] 108% | [10] 75.3% | [11] 99.9% | [12] 105% | [13] 102% | [14] 101% | [15] 97.5% | [16] 113%

CCCCN=C(N)c1ccc(OCCSCCOc2ccc(C(N)=NCCCC)cc2)cc1
inactive: [1] 44.7% | [2] 26.2% | [3] 40.7% | [4] 84.1% | [5] 50.8% | [6] 41% | [7] 55.1% | [8] 39.6% | [18] 47.4% | [9] 90.9% | [12] 35.5% | [13] 57.5% | [14] 29.1% | [15] 41.5% | [16] 59% | [17] 27%
active: [11] -3.76%

Cc1ccc(C2=NNC(c3sc(Cl)nc3Cl)C2)cc1 (centres undefined)
active: [1] 3.24%
inactive: [2] 97.9% | [3] 100% | [4] 116% | [5] 84.7% | [6] 88.4% | [7] 80.6% | [8] 101% | [9] 94.5% | [10] 56.1% | [11] 98% | [12] 104% | [13] 72.1% | [14] 65.9% | [15] 74.7% | [16] 92.8% | [17] 99.5%

C/C(=C\CCc1ccoc1)CC/C=C(\C)CCCN1CCOCC1
inactive: [1] 21% | [2] 20.8% | [3] 71.5% | [4] 63% | [5] 58.3% | [6] 74.4% | [7] 71.3% | [8] 51.8% | [18] 69.9% | [9] 74.5% | [10] 27.4% | [12] 71.8% | [13] 57.8% | [14] 28.1% | [15] 39.2% | [16] 62.3% | [17] 56.9%

NS(=O)(=O)c1ccc(-n2nc(-c3ccc(Br)cc3)ccc2=O)cc1
active: [12] 0.0656% [100 µM]
inactive: [1] 21.1% [100 µM] | [2] 85.7% [100 µM] | [3] 88.2% [100 µM] | [4] 94.7% [100 µM] | [5] 89.4% [100 µM] | [6] 25% [100 µM] | [7] 50.2% [100 µM] | [8] 70.9% [100 µM] | [9] 57% [100 µM] | [10] 77% [100 µM] | [11] 38.6% [100 µM] | [13] 63% [100 µM] | [14] 74.8% [100 µM] | [15] 34.8% [100 µM] | [16] 91.9% [100 µM] | [17] 49.6% [100 µM]

O=C(N/N=C/c1cccc(O)c1)c1ccc(C(F)(F)F)nc1Nc1cccc(C(F)(F)F)c1
inactive: [3] 18.1% | [4] 34.3% | [5] 10.5% | [6] 24.6% | [7] 15% | [12] 51.2% | [16] 10.2%
active: [1] -38.7% | [2] -37.2% | [8] -12.2% | [10] 5.41% | [11] 1.67% | [13] 7.06% | [14] 3.77% | [15] -21.4% | [17] 8.65%

O=C(Nc1cccc(-n2cc(-c3ccncc3)c(-c3cc(O)cc(Cl)c3)n2)c1)Nc1ccc(Cl)c(Cl)c1
inactive: [5] 10.7% | [6] 13.2% | [7] 26% | [9] 12.8%
active: [1] -21.4% | [2] -15.3% | [3] -14.8% | [4] -2.26% | [8] -47.4% | [10] -5.53% | [11] 0.544% | [12] -33.3% | [13] -33.8% | [14] 2.74% | [15] -57.3% | [16] 0.568% | [17] 2.26%

CCOC(=O)C(C(=O)OCC)C1CCCCC1
inactive: [1] 97.3% | [2] 101% | [3] 102% | [4] 105% | [5] 102% | [6] 108% | [7] 93.2% | [8] 110% | [9] 109% | [10] 100% | [12] 101% | [13] 104% | [14] 98.6% | [15] 104% | [16] 111% | [17] 105%

COc1ccc(-c2nc3sc4c(c3c(=O)[nH]2)CCCCCC4)cc1
active: [12] 2.83%
inactive: [1] 27.9% | [2] 72% | [3] 70.7% | [4] 83.8% | [5] 50.4% | [6] 48% | [7] 63.1% | [8] 44.2% | [9] 51.2% | [11] 75.3% | [13] 29% | [14] 54.1% | [15] 33.9% | [16] 80.9% | [17] 34.8%

Clc1ccc(C2=NN(c3ccc(Cl)cc3)C(c3cccc(Nc4ccnc5cc(Cl)ccc45)c3)C2)cc1 (centres undefined)
inactive: [1] 77% | [2] 71.7% | [3] 80.4% | [4] 93.5% | [5] 73% | [6] 60.7% | [7] 75.4% | [8] 85.8% | [9] 74.1% | [10] 79.8% | [11] 68.4% | [12] 99.2% | [13] 90% | [15] 55% | [16] 94% | [17] 85.2%

COc1cc(C(=O)/C=C/c2cccc(Nc3ccnc4cc(Cl)ccc34)c2)cc(OC)c1OC
active: [1] -18.7% | [2] -15.9% | [3] -41% | [4] -35.8% | [5] -39.5% | [7] -54% | [8] -51.4% | [10] -46.4% | [11] -27.9% | [12] -16.1% | [13] -51.5% | [14] -40.3% | [15] -62.5% | [17] -8.69%
inactive: [6] 20.3% | [9] 12.2% | [16] 40.1%

O=CN1N=C(c2ccc(Cl)cc2)CC1c1cccc(Nc2ccnc3cc(Cl)ccc23)c1 (centres undefined)
active: [1] 1.88% | [9] 2.47% | [11] 7.26% | [12] 4.68% | [15] 7.72%
inactive: [2] 13.4% | [3] 12.6% | [4] 34.6% | [5] 29.2% | [6] 19.2% | [7] 34.4% | [8] 16.3% | [10] 11.8% | [13] 27% | [14] 11.3% | [16] 40.9% | [17] 19.8%

O=C(/C=C/c1cccc(Nc2ccnc3cc(Cl)ccc23)c1)c1ccc(Cl)cc1
inactive: [3] 45.1% | [4] 60.4% | [5] 45.6% | [6] 76.7% | [7] 40.7% | [8] 56.8% | [9] 38.1% | [10] 39.8% | [11] 54.3% | [12] 56.9% | [13] 24.7% | [14] 27.6% | [15] 14.2% | [16] 71.4% | [17] 62.6%
active: [1] -9.97% | [2] -9.58%

CC(=O)OCC(=O)[C@@]1(O)CC[C@H]2[C@@H]3CCC4=CC(=O)CC[C@]4(C)[C@@]3(F)[C@@H](O)C[C@@]21C
inactive: [1] 99.8% | [2] 62.5% | [3] 93.8% | [4] 80.2% | [5] 105% | [6] 63.7% | [7] 116% | [8] 106% | [9] 89.6% | [10] 109% | [11] 103% | [12] 115% | [13] 98.3% | [14] 87.3% | [15] 106% | [17] 109%

Cc1sc2nc(NCc3ccccc3)[nH]c(=O)c2c1C
active: [12] -31%
inactive: [1] 14.4% | [2] 49.6% | [3] 59.7% | [4] 70.5% | [5] 91.7% | [6] 50.8% | [7] 67.9% | [8] 40.7% | [9] 31.2% | [10] 31.6% | [11] 53.9% | [13] 26% | [14] 31% | [15] 24.5% | [16] 87.7% | [17] 36.2%
